# Test results from the supplement of paper PMC9023506.
# Structures can show the parent of a compound that is named as a salt.
# Test system: Danio rerio larvae (5 dpf)
# Test: startle response to 20-s acoustic pulses, difference vs DMSO (percentage points (treated minus DMSO)); higher = more of the behaviour than the DMSO vehicle control
# Settings: 10 µM; exposure time: 3 h pre-incubation + 3 h imaging
# Protocol: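 5-dpf wild-type zebrafish larvae were imaged in 96-well plates. They were treated with 190 Tocris FDA-approved drugs at 10 µM (1 µl/ml DMSO) for 3 h before and 3 h during imaging at 28.5 °C, 48 larvae per drug. Automated image analysis gave % time moving and optomotor responses. Values are drug group mean minus DMSO vehicle mean (n=844), in percentage points, for 10 behaviours.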
row,Compound,startle response to 20-s acoustic pulses
1,COc1cc2c(cc1OC)C1CC(=O)C(CC(C)C)CN1CC2 (configuration not stated) [Tetrabenazine],-5.81
2,C=CCN1C[C@H](C(=O)N(CCCN(C)C)C(=O)NCC)C[C@@H]2c3cccc4[nH]cc(c34)C[C@H]21 [Cabergoline],-8.7
3,CC(C)C[C@H]1C(=O)N2CCC[C@H]2[C@]2(O)O[C@](NC(=O)[C@@H]3C=C4c5cccc6[nH]c(Br)c(c56)C[C@H]4N(C)C3)(C(C)C)C(=O)N12 [Bromocriptine mesylate],-8.49
4,CC(O)(CS(=O)(=O)c1ccc(F)cc1)C(=O)Nc1ccc(C#N)c(C(F)(F)F)c1 (configuration not stated) [Bicalutamide],0.332
5,CC[C@@H](C(N)=O)N1CCCC1=O [Levetiracetam],1.64
6,O=c1[nH]c2ccccc2n1C1CCN(CCCC(c2ccc(F)cc2)c2ccc(F)cc2)CC1 [Pimozide],2.42
7,CCN(C)C(=O)Oc1cccc([C@H](C)N(C)C)c1 [Rivastigmine tartrate],5.58
8,COc1ccc(C(CN(C)C)C2(O)CCCCC2)cc1 (configuration not stated) [Venlafaxine hydrochloride],-5.93
9,CN1C[C@H](C(=O)N[C@]2(C)O[C@@]3(O)[C@@H]4CCCN4C(=O)[C@H](Cc4ccccc4)N3C2=O)C[C@@H]2c3cccc4[nH]cc(c34)C[C@H]21 [Dihydroergotamine mesylate],5.17
10,C=C1C[C@@H]2[C@H](CC[C@]3(C)C(=O)CC[C@@H]23)[C@@]2(C)C=CC(=O)C=C12 [Exemestane],2.55
11,Cc1cccc([C@H](C)c2c[nH]cn2)c1C [Dexmedetomidine hydrochloride],6.09
12,N[C@@H]1C[C@H]1c1ccccc1 [Tranylcypromine hydrochloride],-9.81
